# Measured values taken from PubChem BioAssay AID1835 (Johns Hopkins Ion Channel Center, 2009).
# Among all 2,400 compounds or so, about 750 (31%) were called active. This is one part of the list. A number with no mark means an inactive call.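 How the source made its calls: active means median signal gain over dofetilide-blocked control wells reaching their mean plus 3 SD, so readout 1 at least 0; inactive means the rest.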
# Biological target: Voltage-gated inwardly rectifying potassium channel KCNH2 (Homo sapiens) (UniProt Q12809)
# Assay: hERG protection against dofetilide inhibition, confirmation, cell-based, thallium flux, duplicate retest, dofetilide IC70 (AID 1835)
# Settings: hERG cell line, FluxOR thallium flux, dofetilide-blocked; at 10 µM; stronger effect = higher value
# Sequence of Voltage-gated inwardly rectifying potassium channel KCNH2 (Homo sapiens) (Q12809 whole entry, looked up): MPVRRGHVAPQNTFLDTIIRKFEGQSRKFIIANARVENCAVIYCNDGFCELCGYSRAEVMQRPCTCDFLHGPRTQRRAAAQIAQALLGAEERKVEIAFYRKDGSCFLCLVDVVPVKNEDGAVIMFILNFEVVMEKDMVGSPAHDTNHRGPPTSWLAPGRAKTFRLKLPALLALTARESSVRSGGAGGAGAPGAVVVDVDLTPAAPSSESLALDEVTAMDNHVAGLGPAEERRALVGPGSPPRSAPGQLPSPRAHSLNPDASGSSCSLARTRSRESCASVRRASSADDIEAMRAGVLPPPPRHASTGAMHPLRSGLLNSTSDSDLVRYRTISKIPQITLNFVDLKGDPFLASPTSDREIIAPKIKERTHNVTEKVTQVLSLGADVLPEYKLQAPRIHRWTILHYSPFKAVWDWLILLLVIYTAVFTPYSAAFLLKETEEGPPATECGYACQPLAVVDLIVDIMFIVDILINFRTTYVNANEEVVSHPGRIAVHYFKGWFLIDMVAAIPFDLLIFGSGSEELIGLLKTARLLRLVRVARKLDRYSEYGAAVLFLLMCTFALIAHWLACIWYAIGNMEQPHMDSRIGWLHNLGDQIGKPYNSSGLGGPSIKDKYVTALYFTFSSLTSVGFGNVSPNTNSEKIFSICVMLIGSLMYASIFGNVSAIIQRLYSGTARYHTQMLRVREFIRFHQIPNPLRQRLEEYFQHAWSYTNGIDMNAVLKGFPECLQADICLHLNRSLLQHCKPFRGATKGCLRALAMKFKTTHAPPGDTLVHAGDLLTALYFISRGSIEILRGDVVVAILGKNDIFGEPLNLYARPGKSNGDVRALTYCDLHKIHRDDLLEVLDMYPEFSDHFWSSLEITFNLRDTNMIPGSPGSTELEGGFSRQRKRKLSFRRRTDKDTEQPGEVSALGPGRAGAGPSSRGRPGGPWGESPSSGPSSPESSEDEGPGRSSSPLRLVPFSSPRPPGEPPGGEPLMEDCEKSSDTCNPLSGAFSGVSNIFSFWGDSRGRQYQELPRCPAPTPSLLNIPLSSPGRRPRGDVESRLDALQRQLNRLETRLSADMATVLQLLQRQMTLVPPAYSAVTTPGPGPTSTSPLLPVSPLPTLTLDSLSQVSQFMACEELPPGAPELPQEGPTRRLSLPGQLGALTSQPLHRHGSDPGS
row,Structure (SMILES),"activity increase over dofetilide control, less the hit threshold"
1,Cc1ccc(C(=O)Nc2sc3c(c2C(=O)O)CCCCC3)o1,-22%
2,COc1cccc2cc(-c3nc4ccccc4[nH]3)c(=O)oc12,-24%
3,C=CCn1c(SCC(=O)Nc2cccc(C)c2)nnc1-c1cnccn1,-18%
4,O=C(CC1CCCC1)Nc1ccc2c(c1)CCC2,-5%
5,NC(=O)[C@@H]1CCCN1Cc1nc(Cc2ccccc2Cl)no1,-15%
6,O=c1cc(-c2c(F)c(F)c(F)c(F)c2F)oc2ccccc12,2% (active)
7,O=c1c2ccccc2[nH]c(=S)n1CCC1=CCCCC1,11% (active)
8,O=C1C(=Cc2cccn2-c2ccc(O)cc2)C(=O)c2ccccc21,-18%
9,COc1ccc(C(=O)N2CCN(Cc3ccc4c(c3)OCO4)CC2)cc1[N+](=O)[O-],-7%
10,COc1ccc(-c2cc(=O)oc3cc(OCC(C)=O)ccc23)cc1,-27%
11,COc1cc2c(cc1OC)CN(C(=O)c1sccc1C)CC2,-13%
12,O=C(CN1CCCCCCC1)Nc1cccc(Cl)c1Cl,-14%
13,O=C(O)c1ccc2c3n(nc2c1)-c1ccc(Cl)cc1CO3,-7%
14,Cc1ccc(C)c(NC(=O)CCN2C(=O)[C@@H]3Cc4ccccc4CN3C2=O)c1,-17%
15,Cc1ccc(/C=N/NC(=O)c2cc3ccccc3cc2O)o1,37% (active)
16,CCOC(=O)c1sc(=S)n2c1[nH]c(=O)c1ccc(C(=O)OC)cc12,51% (active)
17,COc1ccc(-c2ccc(/C=N/NC(=O)c3cccnc3)o2)c([N+](=O)[O-])c1,1% (active)
18,O=C(c1cccc(C(F)(F)F)c1)C1CCCN(C(=O)CCn2cnnn2)C1 (configuration not stated),-3%
19,C/C(CC(=O)Nc1ccccn1)=N\NC(=O)C(=O)Nc1cccc(Cl)c1C,-6%
20,Cc1cc(C)c(S(=O)(=O)c2ccccc2)c(OC(=O)c2c(F)cccc2Cl)n1,-30%
21,CC1(C)CC2CC(C)(CN2C(=S)NC(=O)c2ccccc2Cl)C1 (configuration not stated),28% (active)
22,Cc1cccc(OCC(=O)NCc2nc(-c3ccccc3)no2)c1,-13%
23,Cc1ccc(O)c(C(=O)CC(=O)c2ccc(Cl)cc2)c1,-2%
24,CC(C)(C)n1nnnc1C(c1cccs1)N1CCN(Cc2ccccc2)CC1 (configuration not stated),-6%
25,c1ccc2oc(-c3nn4c(Cn5cnc6ccccc65)nnc4s3)cc2c1,-12%
26,Cc1ccc(/C=C/C(=O)c2ccccc(=O)c2O)cc1C,8% (active)

row,Structure (SMILES),"activity increase over dofetilide control, less the hit threshold"
1,CCN(CC)C(=O)CN1C(=O)C2CC=C(Cl)CC2C1=O (configuration not stated),-15%
2,COC(=O)c1c(NC(=O)C2CC=CCC2C(=O)O)sc(C)c1C (configuration not stated),-13%
3,COc1cccc(C(=O)NNC(=O)C(=O)Nc2ccc(C)cc2)c1,56% (active)
4,Cc1ccc(C(=O)CC(=O)COc2ccc(Cl)cc2C)cc1,24% (active)
5,O=C(O)c1cc(N/N=C/c2ccc(-c3ccccc3)cc2)ccc1Cl,-16%
6,Cc1nnc(C)n1/N=C/c1cc(Br)cc(Br)c1O,15% (active)
7,COC(=O)/C=C1\S/C(=N/N=C/c2ccco2)NC1=O,-10%
8,COc1cc(OC)cc(C(=O)NC(=S)N(Cc2ccccc2)C(C)C)c1,30% (active)
9,Cn1c(O)c(N=NC(=S)Nc2ccccc2F)c2cc(S(=O)(=O)N3CCOCC3)ccc21,-22%
10,Oc1c(Cl)cc(Cl)cc1C=Nc1ccc(Br)cc1,8% (active)
11,Cc1ccc(NC(=O)CN2C(=O)S/C(=C/c3ccc(-c4cc(C(=O)O)ccc4C)o3)C2=O)cc1C,-29%
12,CCc1ccc(NC(=O)C(=O)NNC(=O)c2ccc(OC)cc2)cc1,87% (active)
13,Cc1c(-c2ccn[nH]2)cc(NC(=O)c2ccc(Cl)cc2)c(=O)n1N,7% (active)
14,O=C(CC1NCCNC1=O)Nc1ccc([N+](=O)[O-])cc1 (configuration not stated),-17%
15,C/C(=N/NC(=O)c1ccncc1)c1ccc2c(c1)OCO2,-9%
16,COc1ccc(CCN2C(=O)CSC2=S)cc1OC,-16%
17,O=c1cc(O)c2sc(Nc3ccc(F)c(Cl)c3)nc2[nH]1,-15%
18,CCc1ccc2c(c1)c(N=NC1=NC(=O)CS1)c(O)n2CC,39% (active)
19,O=C(CCN1C(=O)/C(=C\C=C\c2ccccc2)SC1=S)Nc1ccc(C(=O)O)cc1,26% (active)
20,CCCCOC(=O)Nc1nnc(C(C)C)s1,-14%
21,Cc1nc2c(C(=O)NCCc3ccccc3)c[nH]n2c(=O)c1Cl,-3%
22,CCN(C(=O)c1cc2c(=O)[nH]c3ccc(C)cc3c2s1)c1ccccc1F,-15%
23,O=C(Cc1cccs1)Nn1c(Cc2cccs2)nc2ccccc2c1=O,-7%
24,C=CCN(CC=C)C(=S)NC(=O)c1ccc([N+](=O)[O-])cc1,56% (active)
25,Cc1ccccc1NC(=O)CC1S/C(=N/c2nccs2)N(C)C1=O (configuration not stated),0%
26,Fc1ccccc1NC(=S)N/N=C/c1ccccc1Br,-20%

row,Structure (SMILES),"activity increase over dofetilide control, less the hit threshold"
1,O=C(COc1ccccc1)NC(=S)N1CCc2ccccc21,3% (active)
2,CC(=O)Nc1ccc(S(=O)(=O)N2CCC(NC(=O)c3ccccc3)CC2)cc1,-17%
3,O=C(Nc1ccc(-c2csc(Nc3cccc(C(F)(F)F)c3)n2)cc1)c1ccccc1,-25%
4,O=[N+]([O-])C1=CC=C2C(=NC3(CCCCC3)N2O)C1=NC1CCCCC1,-15%
5,NC(=O)CC1NC(=O)c2ccccc21 (configuration not stated),-10%
6,O=C1CC(c2ccccc2)c2cccc(F)c21 (configuration not stated),-22%
7,CC1Cc2ccccc2N1C(=S)NC(=O)c1cccc(Br)c1 (configuration not stated),77% (active)
8,COCCN(C(=O)CSc1nnc(C)n1Cc1ccccc1)c1c(N)n(CC(C)C)c(=O)[nH]c1=O,1% (active)
9,O=C1Nc2ccc(Br)cc2C1Cc1ccccc1F (configuration not stated),-17%
10,Nc1ncnc(NC2CCS(=O)(=O)C2)c1[N+](=O)[O-] (configuration not stated),-12%
11,CCOC(=O)C1=NN(C(=O)c2cccc(Br)c2)C(O)(C(C)(C)C)C1 (configuration not stated),79% (active)
12,CCOC(=O)/C(C)=N/NC(=O)c1cccc([N+](=O)[O-])c1,3% (active)
13,O=c1c2cc(Br)ccc2nc(-c2ccccc2)n1O,45% (active)
14,O=C(N/N=C/c1ccc(-c2ccccc2)o1)c1ccccc1O,-1%
15,CCOC(=O)C1C(c2ccccc2)C(C(=O)OCC)C1c1ccccc1 (configuration not stated),-6%
16,CCOc1ccc2[nH]cc(S(=O)(=O)c3ccc(F)cc3)c(=O)c2c1,-19%
17,O=C(/C=C/Nc1ccc(F)cc1)c1ccco1,-22%
18,CC(=O)c1ccc(S(=O)(=O)NCc2ccc(C(=O)N(C)CC(=O)Nc3cccc(F)c3)cc2)cc1,2% (active)
19,Cc1cccc(NC(=O)COc2coc(CN3CCN(c4ccccc4)CC3)cc2=O)c1,-18%
20,S=c1nc(C2CC2)[nH]c2ccccc12,34% (active)
21,Cc1ccc(C2=NN(C(=O)CCCC(=O)O)C(c3ccc4c(c3)OCO4)C2)cc1 (configuration not stated),-23%
22,CN1CCN(C(=S)NC(=O)c2ccc(C(C)(C)C)cc2)CC1,-15%
23,CCCOC(=O)CN1C(=O)c2ccc(C(=O)OCCC)cc2C1=O,-8%
24,O=C(/C=C/c1ccccc1)Nc1ccc(C(=O)N2CCCCC2)cc1,-14%
25,O=C(NC1CCCCC1)c1ccc(COCC(F)(F)F)o1,-5%
26,COCCn1nnnc1C(c1ccc(C(F)(F)F)cc1)N1CCOCC1 (configuration not stated),-20%

row,Structure (SMILES),"activity increase over dofetilide control, less the hit threshold"
1,COc1ccc(OC)c(NC(=O)C(=O)NNC(=O)C23CC4CC(CC(C4)C2)C3)c1,83% (active)
2,O=C(NC(C(=O)c1ccccc1)n1cnccc1=O)c1ccccc1 (configuration not stated),-3%
3,CC(C)C1Cc2c(sc3[nH]c(=S)n(Cc4ccccc4)c(=O)c23)CO1 (configuration not stated),16% (active)
4,CC(=O)c1c(N)[nH]c(-c2ccccc2)nc1=S,1% (active)
5,CCn1c(O)c(N=NC(=S)NCC2CCCO2)c2ccccc21 (configuration not stated),-1%
6,O=C(c1ccc(CS(=O)c2cccc(Cl)c2)o1)N1CCCCCC1 (configuration not stated),-7%
7,COc1cccc(/C=N/Nc2nc3ccccc3[nH]2)c1O,-4%
8,Cc1cc(C)c(-c2cc(NC(=O)COC(=O)c3ccc(NC(=O)CC#N)cc3)n(-c3ccccc3)n2)cc1C,-15%
9,CC(C)C(=O)N(c1ccc(F)cc1)C1C=CS(=O)(=O)C1 (configuration not stated),-20%
10,Cc1cc(-c2cccnc2)c(C#N)c(SCc2cccc(F)c2)n1,-15%
11,CCOC(=O)N1CCN(C(=O)c2ccc(C)c(S(=O)(=O)Nc3ccccc3)c2)CC1,-1%
12,COc1cccc(OCC(=O)NNC(=O)C(=O)Nc2cccc(C)c2)c1,50% (active)
13,COc1ccccc1C(=O)NNC(=O)C(=O)NC(C)(C)C,21% (active)
14,COc1ccc(C)cc1S(=O)(=O)NC1CCCCC1,-5%
15,Nc1ncnc(Oc2cccc3cccnc23)c1[N+](=O)[O-],-12%
16,Cc1ccnc(N2CCC(C(=O)Nc3ccc(Oc4ccccc4)cc3)CC2)n1,-11%
17,O=C(NCc1cccnc1)c1ccc(NS(=O)(=O)c2ccc(F)cc2)cc1,-9%
18,C=C(C)C1CC=C(C)/C(=N/NC(=O)CCC(=O)Nc2ccccc2Cl)C1 (configuration not stated),-17%
19,O=C(NNC(=O)c1ccc(Cl)cc1Cl)c1cnccn1,-16%
20,O=c1cc(-c2ccccc2)nc2c(-c3ccccc3)c(C(F)(F)F)[nH]n12,56% (active)
21,COc1cc(/C=C2/OC(=O)c3cc([N+](=O)[O-])ccc32)cc(OC)c1OC,-10%
22,Cc1ccc(S(=O)(=O)c2nnn3c2nc(N2CCOCC2)c2ccccc23)c(C)c1,-14%
23,Cn1c(=O)[nH]c(=O)c2c1nc(CN1CCN(c3ccccc3F)CC1)n2CCCc1ccccc1,-7%
24,Cc1cccc(NC(=S)N/N=C2/CCCCc3ccccc32)c1,-11%
